# Measured values reported in ChEMBL document CHEMBL1961873, “Compounds: GSK PKIS; Assays: Nanosyn kinase panel” (2012).
# Assays:
# [1] = target: T1, Inhibitor of nuclear factor kappa-B kinase subunit epsilon (Homo sapiens) (UniProt Q14164); details: at 1 µM;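 also: reported values are averaged percent inhibition figures against human IKKε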
# T1 sequence (whole entry): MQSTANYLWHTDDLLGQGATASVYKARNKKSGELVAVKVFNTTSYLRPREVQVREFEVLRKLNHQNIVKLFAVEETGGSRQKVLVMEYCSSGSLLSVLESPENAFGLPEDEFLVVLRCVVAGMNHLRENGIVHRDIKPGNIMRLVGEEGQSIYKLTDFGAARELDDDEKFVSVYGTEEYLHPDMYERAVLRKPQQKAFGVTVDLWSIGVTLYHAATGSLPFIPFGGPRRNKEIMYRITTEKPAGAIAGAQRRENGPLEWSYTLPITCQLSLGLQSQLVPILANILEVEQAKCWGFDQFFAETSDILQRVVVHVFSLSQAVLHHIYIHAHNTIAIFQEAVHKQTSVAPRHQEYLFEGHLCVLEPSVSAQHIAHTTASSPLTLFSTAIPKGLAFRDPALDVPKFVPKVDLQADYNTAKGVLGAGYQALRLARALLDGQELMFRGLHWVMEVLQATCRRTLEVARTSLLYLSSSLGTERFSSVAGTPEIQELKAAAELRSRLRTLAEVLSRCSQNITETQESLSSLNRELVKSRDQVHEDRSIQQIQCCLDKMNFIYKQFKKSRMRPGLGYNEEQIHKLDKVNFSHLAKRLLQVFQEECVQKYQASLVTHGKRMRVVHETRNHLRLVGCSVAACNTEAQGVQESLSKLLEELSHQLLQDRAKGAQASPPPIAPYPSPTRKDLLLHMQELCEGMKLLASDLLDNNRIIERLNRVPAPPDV
# [2] = target: T2, Serine/threonine-protein kinase Nek1 (Homo sapiens) (UniProt Q96PY6); details: at 0.1 µM
# T2 sequence (whole entry): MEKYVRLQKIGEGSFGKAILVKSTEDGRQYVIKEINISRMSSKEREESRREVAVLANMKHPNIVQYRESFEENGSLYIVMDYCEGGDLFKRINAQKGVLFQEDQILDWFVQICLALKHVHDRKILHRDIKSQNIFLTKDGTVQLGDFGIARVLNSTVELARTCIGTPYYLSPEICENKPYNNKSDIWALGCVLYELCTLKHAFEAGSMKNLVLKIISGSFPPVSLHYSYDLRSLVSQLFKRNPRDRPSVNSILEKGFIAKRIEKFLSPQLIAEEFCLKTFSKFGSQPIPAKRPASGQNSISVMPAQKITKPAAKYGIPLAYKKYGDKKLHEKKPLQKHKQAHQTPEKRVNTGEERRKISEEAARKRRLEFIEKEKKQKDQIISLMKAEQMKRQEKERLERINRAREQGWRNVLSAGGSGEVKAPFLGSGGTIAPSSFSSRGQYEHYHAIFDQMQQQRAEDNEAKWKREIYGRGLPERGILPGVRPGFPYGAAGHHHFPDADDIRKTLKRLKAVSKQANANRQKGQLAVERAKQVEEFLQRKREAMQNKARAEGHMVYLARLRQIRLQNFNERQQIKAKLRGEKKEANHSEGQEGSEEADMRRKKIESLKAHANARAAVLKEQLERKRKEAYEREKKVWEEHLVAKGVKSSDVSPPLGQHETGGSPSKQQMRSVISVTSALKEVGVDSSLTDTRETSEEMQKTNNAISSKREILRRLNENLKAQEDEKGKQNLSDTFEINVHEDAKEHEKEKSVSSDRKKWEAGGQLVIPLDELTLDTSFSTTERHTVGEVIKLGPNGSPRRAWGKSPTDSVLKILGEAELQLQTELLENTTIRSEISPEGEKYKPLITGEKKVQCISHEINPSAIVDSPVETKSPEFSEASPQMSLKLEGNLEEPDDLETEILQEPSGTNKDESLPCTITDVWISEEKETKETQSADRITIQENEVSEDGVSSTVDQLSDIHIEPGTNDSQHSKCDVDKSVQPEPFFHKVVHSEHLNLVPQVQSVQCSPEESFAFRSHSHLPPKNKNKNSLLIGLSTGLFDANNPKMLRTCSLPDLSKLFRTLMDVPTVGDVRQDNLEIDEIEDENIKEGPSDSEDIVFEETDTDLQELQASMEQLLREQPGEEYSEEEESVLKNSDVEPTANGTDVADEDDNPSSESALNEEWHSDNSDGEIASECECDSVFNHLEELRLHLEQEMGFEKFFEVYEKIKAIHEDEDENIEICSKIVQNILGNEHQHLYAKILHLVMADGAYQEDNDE
# [3] = target: T2, Serine/threonine-protein kinase Nek1 (Homo sapiens); details: at 1 µM
# [4] = target: T3, Serine/threonine-protein kinase Nek2 (Homo sapiens) (UniProt P51955); details: at 0.1 µM
# T3 sequence (whole entry): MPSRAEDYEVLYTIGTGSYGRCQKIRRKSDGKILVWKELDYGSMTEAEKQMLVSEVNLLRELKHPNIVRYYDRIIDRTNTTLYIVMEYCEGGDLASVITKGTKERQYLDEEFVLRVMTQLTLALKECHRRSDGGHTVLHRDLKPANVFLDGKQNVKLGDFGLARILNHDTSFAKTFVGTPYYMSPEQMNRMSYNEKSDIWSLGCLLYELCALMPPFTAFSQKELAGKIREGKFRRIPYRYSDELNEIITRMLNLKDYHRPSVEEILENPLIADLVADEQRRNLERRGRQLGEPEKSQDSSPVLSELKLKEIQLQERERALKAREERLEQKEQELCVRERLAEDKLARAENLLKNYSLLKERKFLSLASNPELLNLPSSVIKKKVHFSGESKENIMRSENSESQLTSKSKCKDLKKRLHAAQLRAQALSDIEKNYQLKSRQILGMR
# [5] = target: T3, Serine/threonine-protein kinase Nek2 (Homo sapiens); details: at 1 µM
# [6] = target: Serine/threonine-protein kinase Nek6 (Homo sapiens) (UniProt Q9HC98); details: at 0.1 µM
# Chain of Serine/threonine-protein kinase Nek6 (Homo sapiens) (Q9HC98 whole entry): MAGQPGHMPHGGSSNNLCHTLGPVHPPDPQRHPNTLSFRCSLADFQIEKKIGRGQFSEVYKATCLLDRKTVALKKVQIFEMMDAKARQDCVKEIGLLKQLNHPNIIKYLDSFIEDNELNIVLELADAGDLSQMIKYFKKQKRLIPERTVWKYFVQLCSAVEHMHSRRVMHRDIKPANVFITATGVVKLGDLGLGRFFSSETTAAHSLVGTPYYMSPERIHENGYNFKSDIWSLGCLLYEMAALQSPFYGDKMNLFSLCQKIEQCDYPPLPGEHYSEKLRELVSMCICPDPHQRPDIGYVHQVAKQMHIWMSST
# [7] = target: Serine/threonine-protein kinase Nek6 (Homo sapiens) (UniProt Q9HC98); details: at 1 µM
# [8] = target: Serine/threonine-protein kinase Nek7 (Homo sapiens) (UniProt Q8TDX7); details: at 0.1 µM
# Chain of Serine/threonine-protein kinase Nek7 (Homo sapiens) (Q8TDX7 whole entry, looked up): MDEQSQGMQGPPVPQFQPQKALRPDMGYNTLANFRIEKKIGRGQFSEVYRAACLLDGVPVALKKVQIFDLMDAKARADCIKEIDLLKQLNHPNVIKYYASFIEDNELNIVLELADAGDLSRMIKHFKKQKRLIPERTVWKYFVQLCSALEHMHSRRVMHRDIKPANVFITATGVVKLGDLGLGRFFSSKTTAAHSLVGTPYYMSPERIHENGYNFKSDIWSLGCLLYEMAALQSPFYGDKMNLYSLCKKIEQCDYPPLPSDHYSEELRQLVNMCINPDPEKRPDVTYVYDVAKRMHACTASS
# [9] = target: Serine/threonine-protein kinase Nek7 (Homo sapiens) (UniProt Q8TDX7); details: at 1 µM
# [10] = target: T4, Serine/threonine-protein kinase Nek9 (Homo sapiens) (UniProt Q8TD19); details: at 0.1 µM
# T4 sequence (whole entry): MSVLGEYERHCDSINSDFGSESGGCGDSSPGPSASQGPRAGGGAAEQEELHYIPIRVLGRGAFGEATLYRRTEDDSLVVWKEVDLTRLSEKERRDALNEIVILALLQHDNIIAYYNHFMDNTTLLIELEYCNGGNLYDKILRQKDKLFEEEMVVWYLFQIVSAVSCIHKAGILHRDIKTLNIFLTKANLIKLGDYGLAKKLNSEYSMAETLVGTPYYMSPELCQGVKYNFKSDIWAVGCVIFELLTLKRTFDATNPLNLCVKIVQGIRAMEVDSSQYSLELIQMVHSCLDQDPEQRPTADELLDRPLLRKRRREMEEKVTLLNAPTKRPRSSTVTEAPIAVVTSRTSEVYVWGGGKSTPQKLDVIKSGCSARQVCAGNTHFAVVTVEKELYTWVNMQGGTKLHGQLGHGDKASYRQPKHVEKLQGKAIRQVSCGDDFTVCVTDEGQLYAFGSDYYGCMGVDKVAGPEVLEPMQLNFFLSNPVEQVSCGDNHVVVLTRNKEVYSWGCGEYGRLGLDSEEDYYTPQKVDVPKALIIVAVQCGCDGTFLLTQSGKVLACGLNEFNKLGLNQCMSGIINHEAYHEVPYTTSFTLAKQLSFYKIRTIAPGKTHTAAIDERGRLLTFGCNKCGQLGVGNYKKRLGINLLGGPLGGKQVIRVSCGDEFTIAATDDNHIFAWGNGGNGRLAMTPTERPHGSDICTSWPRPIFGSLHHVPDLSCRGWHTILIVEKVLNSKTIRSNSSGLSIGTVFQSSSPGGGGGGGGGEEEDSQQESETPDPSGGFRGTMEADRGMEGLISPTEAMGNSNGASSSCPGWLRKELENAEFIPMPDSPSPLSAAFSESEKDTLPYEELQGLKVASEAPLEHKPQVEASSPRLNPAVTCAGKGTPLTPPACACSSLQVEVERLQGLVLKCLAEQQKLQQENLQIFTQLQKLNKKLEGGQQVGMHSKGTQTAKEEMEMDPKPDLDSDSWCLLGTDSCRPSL
# [11] = target: T4, Serine/threonine-protein kinase Nek9 (Homo sapiens); details: at 1 µM
# [12] = target: Serine/threonine-protein kinase PLK1 (Homo sapiens) (UniProt P53350); details: at 0.1 µM
# Chain of Serine/threonine-protein kinase PLK1 (Homo sapiens) (P53350 whole entry): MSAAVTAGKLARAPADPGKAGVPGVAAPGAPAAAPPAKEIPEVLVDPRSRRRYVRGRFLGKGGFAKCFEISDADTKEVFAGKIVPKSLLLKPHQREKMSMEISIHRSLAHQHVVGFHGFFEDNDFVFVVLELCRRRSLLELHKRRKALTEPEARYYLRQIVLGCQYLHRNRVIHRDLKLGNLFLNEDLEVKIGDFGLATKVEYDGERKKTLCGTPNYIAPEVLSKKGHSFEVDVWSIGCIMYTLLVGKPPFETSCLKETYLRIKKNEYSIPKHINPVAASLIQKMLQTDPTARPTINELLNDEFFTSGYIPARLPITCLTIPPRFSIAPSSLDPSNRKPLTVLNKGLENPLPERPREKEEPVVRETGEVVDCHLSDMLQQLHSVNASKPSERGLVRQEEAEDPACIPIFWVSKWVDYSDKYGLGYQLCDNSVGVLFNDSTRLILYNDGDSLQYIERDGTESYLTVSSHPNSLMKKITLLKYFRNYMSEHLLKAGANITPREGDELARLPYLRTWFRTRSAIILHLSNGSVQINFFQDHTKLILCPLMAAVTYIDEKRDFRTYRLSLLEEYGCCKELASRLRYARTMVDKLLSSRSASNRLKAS
# [13] = target: Serine/threonine-protein kinase PLK1 (Homo sapiens) (UniProt P53350); details: at 1 µM
# [14] = target: T5, Dual specificity protein kinase TTK (Homo sapiens) (UniProt P33981); details: at 0.1 µM
# T5 sequence (whole entry): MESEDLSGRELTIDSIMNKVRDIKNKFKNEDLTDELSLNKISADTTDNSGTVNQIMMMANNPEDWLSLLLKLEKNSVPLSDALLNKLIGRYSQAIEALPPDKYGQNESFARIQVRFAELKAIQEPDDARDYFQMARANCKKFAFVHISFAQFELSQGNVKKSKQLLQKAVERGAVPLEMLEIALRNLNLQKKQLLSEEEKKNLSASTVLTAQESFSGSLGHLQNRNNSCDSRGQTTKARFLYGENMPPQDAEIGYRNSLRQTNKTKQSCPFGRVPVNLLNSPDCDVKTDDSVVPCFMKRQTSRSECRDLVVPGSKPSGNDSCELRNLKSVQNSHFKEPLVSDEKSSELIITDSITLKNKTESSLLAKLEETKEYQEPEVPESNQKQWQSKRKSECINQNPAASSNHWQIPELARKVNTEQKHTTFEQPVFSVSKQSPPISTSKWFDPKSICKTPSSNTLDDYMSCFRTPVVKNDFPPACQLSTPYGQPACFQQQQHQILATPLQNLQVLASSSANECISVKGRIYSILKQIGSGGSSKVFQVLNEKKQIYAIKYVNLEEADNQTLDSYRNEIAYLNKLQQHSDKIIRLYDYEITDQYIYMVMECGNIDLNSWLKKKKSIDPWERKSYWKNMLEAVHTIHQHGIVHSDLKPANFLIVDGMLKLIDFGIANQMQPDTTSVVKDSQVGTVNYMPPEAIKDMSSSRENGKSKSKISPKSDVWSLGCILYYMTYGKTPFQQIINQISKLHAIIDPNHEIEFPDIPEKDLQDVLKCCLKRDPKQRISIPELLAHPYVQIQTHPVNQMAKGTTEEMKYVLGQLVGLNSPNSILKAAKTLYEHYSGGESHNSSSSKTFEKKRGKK
# [15] = system: T6, Receptor-type tyrosine-protein kinase FLT3 (Homo sapiens), P36888 [D835Y]; details: at 1 µM
# T6 sequence (whole entry): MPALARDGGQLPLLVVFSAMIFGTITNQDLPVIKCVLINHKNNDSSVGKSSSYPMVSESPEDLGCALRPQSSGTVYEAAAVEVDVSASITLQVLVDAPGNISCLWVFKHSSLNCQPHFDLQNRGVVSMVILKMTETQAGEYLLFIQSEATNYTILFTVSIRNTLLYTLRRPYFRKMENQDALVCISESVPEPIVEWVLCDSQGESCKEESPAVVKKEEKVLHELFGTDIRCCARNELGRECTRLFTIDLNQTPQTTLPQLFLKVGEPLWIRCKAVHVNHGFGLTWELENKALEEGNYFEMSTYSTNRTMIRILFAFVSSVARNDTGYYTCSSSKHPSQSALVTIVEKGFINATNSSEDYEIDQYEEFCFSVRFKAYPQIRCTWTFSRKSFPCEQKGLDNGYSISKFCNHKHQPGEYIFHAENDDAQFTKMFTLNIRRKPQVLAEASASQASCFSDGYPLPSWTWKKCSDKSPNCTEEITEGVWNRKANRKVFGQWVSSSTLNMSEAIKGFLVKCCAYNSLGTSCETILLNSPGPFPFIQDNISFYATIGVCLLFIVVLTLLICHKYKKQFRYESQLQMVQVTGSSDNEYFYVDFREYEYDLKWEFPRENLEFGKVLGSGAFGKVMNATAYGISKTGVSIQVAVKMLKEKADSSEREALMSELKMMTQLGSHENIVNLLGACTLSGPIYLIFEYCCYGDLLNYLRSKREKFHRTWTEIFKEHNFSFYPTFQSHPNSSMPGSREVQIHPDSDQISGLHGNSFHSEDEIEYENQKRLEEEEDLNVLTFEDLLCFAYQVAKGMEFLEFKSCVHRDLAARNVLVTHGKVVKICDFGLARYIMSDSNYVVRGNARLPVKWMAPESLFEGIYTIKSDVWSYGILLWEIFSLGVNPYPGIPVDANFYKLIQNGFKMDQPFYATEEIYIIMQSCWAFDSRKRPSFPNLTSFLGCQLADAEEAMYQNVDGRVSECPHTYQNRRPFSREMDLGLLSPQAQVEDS
# [16] = target: Vascular endothelial growth factor receptor 3 (Homo sapiens) (UniProt P35916); details: at 0.1 µM
# Chain of Vascular endothelial growth factor receptor 3 (Homo sapiens) (P35916 whole entry): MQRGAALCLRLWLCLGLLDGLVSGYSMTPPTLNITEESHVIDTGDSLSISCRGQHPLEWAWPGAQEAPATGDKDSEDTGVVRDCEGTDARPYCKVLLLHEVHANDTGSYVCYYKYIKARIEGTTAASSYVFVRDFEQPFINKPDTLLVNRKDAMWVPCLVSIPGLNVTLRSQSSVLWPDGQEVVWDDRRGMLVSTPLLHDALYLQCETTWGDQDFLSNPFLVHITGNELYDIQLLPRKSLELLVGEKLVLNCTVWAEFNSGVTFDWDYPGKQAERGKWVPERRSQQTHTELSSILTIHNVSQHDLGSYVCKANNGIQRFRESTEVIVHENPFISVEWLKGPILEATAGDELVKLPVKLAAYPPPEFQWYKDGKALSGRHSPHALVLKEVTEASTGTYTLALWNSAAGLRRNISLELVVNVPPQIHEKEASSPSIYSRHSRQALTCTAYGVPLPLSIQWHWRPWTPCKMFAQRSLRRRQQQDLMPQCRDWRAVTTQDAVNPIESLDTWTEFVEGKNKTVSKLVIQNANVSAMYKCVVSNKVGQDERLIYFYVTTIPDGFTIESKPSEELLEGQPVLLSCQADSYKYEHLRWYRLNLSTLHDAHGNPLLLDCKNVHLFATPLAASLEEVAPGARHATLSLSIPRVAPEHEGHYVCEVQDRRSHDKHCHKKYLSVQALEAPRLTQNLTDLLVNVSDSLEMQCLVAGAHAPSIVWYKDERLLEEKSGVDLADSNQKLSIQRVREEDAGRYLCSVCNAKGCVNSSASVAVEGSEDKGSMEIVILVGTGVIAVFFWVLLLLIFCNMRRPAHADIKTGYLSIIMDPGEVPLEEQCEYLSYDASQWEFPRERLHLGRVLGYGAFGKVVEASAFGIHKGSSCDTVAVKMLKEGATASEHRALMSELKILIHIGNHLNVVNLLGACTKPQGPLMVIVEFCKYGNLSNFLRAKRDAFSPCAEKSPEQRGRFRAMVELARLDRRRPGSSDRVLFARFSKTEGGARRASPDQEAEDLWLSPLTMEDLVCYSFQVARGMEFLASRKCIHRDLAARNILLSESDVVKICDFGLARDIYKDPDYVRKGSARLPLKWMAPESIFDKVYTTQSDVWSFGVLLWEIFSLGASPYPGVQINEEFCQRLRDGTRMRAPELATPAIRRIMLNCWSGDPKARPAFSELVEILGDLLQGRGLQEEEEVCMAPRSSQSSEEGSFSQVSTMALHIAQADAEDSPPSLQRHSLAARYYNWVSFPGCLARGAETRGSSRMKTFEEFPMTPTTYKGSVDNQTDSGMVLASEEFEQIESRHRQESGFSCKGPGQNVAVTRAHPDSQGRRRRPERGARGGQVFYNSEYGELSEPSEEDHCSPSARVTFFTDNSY
# [17] = target: Vascular endothelial growth factor receptor 3 (Homo sapiens) (UniProt P35916); details: at 1 µM
# [18] = target: Macrophage colony-stimulating factor 1 receptor (Homo sapiens) (UniProt P07333); details: at 0.1 µM
# Chain of Macrophage colony-stimulating factor 1 receptor (Homo sapiens) (P07333 whole entry): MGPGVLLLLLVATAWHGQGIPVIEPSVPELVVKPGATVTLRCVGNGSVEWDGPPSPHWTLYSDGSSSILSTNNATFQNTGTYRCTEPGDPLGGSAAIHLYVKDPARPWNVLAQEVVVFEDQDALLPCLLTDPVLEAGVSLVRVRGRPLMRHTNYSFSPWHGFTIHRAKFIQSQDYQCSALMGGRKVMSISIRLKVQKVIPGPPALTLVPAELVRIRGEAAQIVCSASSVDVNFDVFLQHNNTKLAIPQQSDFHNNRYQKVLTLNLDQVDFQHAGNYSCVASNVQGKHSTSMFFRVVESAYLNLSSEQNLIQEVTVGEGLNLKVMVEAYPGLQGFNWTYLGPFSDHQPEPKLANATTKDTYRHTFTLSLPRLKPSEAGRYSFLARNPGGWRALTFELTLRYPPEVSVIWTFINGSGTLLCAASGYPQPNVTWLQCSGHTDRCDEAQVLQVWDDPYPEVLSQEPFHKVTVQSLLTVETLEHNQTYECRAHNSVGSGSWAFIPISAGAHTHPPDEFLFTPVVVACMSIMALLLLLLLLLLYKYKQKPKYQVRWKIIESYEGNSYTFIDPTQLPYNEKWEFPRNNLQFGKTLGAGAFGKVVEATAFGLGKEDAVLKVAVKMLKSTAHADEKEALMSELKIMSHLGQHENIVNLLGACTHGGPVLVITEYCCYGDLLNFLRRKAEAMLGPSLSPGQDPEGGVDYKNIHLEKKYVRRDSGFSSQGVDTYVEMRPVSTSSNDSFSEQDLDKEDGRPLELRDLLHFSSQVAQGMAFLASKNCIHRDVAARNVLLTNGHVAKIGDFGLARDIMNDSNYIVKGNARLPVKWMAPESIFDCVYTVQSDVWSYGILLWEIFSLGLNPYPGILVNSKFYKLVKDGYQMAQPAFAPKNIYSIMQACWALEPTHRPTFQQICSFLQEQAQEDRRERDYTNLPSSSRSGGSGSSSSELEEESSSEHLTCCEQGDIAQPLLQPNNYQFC
# [19] = target: Macrophage colony-stimulating factor 1 receptor (Homo sapiens) (UniProt P07333); details: at 1 µM
# [20] = target: Tyrosine-protein kinase Fyn (Homo sapiens) (UniProt P06241); details: at 0.1 µM
# Chain of Tyrosine-protein kinase Fyn (Homo sapiens) (P06241 2-537 limits assumed): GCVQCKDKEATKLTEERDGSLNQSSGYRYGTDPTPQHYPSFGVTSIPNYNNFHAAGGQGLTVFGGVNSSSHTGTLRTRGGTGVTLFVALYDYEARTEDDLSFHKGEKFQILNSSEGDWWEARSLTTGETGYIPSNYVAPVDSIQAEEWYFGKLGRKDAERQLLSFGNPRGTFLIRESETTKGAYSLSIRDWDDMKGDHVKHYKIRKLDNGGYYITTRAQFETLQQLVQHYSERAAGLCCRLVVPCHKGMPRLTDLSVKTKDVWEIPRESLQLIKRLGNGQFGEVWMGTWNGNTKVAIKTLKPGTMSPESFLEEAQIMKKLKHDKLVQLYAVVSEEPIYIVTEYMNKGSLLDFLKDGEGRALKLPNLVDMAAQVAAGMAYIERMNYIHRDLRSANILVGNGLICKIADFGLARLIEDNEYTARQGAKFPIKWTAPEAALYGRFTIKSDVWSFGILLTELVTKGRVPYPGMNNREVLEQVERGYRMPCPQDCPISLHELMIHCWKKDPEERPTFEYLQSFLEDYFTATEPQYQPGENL
SMILES,inhibition [1],inhibition [2],inhibition [3],inhibition [4],inhibition [5],inhibition [6],inhibition [7],inhibition [8],inhibition [9],inhibition [10],inhibition [11],inhibition [12],inhibition [13],inhibition [14],inhibition [15],inhibition [16],inhibition [17],inhibition [18],inhibition [19],inhibition [20]
CC(C)COC(=O)c1ccc2c(c1)/C(=C/Nc1ccc(S(N)(=O)=O)cc1)C(=O)N2,93.4%,-1.61%,2.33%,-0.98%,0.66%,-0.45%,9.49%,0.03%,0.46%,-3.08%,0.18%,1.14%,2.98%,53.6%,86.5%,30.1%,80.6%,7.27%,45.8%,22.6%
CCNC(=O)O[C@H]1CN[C@H](C#Cc2cc3ncnc(Nc4ccc(OCc5cccc(F)c5)c(Cl)c4)c3s2)C1,2.76%,1.8%,2.36%,3.33%,6.2%,3.89%,0.56%,3.85%,3.51%,12%,4.6%,3.22%,3.29%,2.67%,2.57%,5.21%,-0.66%,3.01%,2.53%,3.33%
Fc1cccc(COc2ccc(Nc3ncnc4sc(-c5ccco5)cc34)cc2Cl)c1,4.97%,1.98%,3.24%,3.69%,5.99%,1.71%,2.07%,2.72%,4.26%,10.3%,8.43%,6.82%,4.61%,6.94%,0.69%,1.58%,3.49%,0.84%,8.62%,0.36%
